PNC inhibitor: High Content Assay for Compounds that inhibit the Assembly of the Perinucleolar Compartment; PC3M PTB-GFP, PNC prevalence imaging, 16 h; active compounds read low; activity change (PNC), negative = inhibition, % at 10 µM; 140,000 compounds, 3.1% hits; AID 2417, 2010;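 active means readout at or below -70, meaning at least 70% loss of cells showing the perinucleolar compartment, a nuclear body marking cancer cells; inconclusive means readout between -30 and a set limit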;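 further: plate controls were DMSO wells for no effect and camptothecin positive control wells for full effect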
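Read-out is percentage of cells bearing a perinucleolar compartment, from automated 20x imaging of fixed, Hoechst-stained PC3M PTB-GFP cells. Cells were seeded 4 h, then exposed 16 h to compound (23 nl of library stock) in duplicate plates.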
HPGD block: qHTS Assay for Inhibitors of HPGD (15-Hydroxyprostaglandin Dehydrogenase); 15-hydroxyprostaglandin dehydrogenase [NAD(+)] (Homo sapiens), P15428; purified HPGD, NADH fluorescence kinetic, PGE2 substrate; Potency, µM, without a hit: at the top dose activity change, negative = inhibition, actives largely listed as inhibitors; 150,000 compounds, 4.3% hits; further: potency means the concentration at half of the fitted maximal effect
Target sequence (P15428 whole entry, looked up): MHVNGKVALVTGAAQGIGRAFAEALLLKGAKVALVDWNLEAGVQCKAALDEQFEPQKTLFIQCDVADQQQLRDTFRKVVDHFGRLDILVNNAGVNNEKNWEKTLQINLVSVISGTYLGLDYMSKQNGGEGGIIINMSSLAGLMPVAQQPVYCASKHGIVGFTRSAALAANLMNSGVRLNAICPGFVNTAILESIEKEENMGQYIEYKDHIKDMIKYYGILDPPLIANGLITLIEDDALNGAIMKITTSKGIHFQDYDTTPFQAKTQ
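20 nM HPGD preincubated 15 min at room temperature with compound in 50 mM Tris-HCl pH 8, 0.01% Tween 20. Started with 1 mM NAD+ and 30 uM prostaglandin E2; NADH fluorescence (360/450 nm) read 5 times over 30-s intervals, last minus first.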
ALDH1A1 inh: qHTS Assay for Inhibitors of Aldehyde Dehydrogenase 1 (ALDH1A1) | Aldehyde dehydrogenase 1A1 (Homo sapiens), P00352 | Purified ALDH1A1, NADH fluorescence, propionaldehyde substrate | Potency, µM (doses to about 75.3 µM), inactives show top-dose activity, negative = inhibition, usual class: inhibitors | 220,000 compounds, 7.3% hits | AID 1030, 2008;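 further: potency means the concentration at half of the fitted maximal effect; plate controls were no enzyme wells and a reference inhibitor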
Active calls of the source: *; ? = inconclusive; · = not tested or not shown; [ ] = remark or other dose. An excerpt weighted towards active compounds, which were near 11% of everything screened. Unless noted, the call rests on the fitted dose curve; in most records, active means well fitted inhibition curve with a large enough effect (not every such curve was filed as active); inconclusive means small, poorly fitted or top-dose-only effect, or another doubt; inactive means no such curve, though single readings can be large or run the other way. Unless noted, on the % scale 0 is the no-effect control and ±100 the full control effect.

SMILES	PNC inhibitor	HPGD block	ALDH1A1 inh
COc1ccc([N+](=O)[O-])cc1/C=N/NC(=O)CNC(=O)C(c1ccccc1)c1ccccc1	11	-18%	?
CC(C)(C)C1CCc2onc(C(=O)Nc3cccnc3)c2C1 (stereo unspecified)	-6	-2%	-1%
O=C(CSc1nc(-c2ccncc2)nn1CC(=O)N1CCCCC1)NC1CCCC1	24	-5%	?
CCc1[nH]c(C(=O)O)c(C)c1C(=O)OC	·	·	8%
Cc1nn(Cc2ccc(Cl)cc2)c(C)c1N	-5	-6%	8%
Fc1ccc(Oc2cnc3ccccc3n2)cc1	·	·	0%
Cc1nn2c(COc3ccc(NC(=O)C(C)C)cc3)nnc2c2ccccc12	·	·	-6%
COc1cccc(CC(=O)N2CCN(c3ccccc3[N+](=O)[O-])CC2)c1	·	·	-12%
COc1ccc(NC(=S)Nc2ccc3nsnc3c2)cc1	14	-4%	22µM*
O=C(c1ccc(NS(=O)(=O)c2ccccc2)cc1)N1CCCC1	?	18µM*	?
CCOC(=O)Cc1csc(NC(=O)c2c(-c3ccccc3)noc2C)n1	?	-10%	2%
CC1(OC(=O)C2CCCC2)C(=O)C=C2C=C(c3ccsc3)N(Cc3ccco3)C=C2C1=O (stereo unspecified)	·	-11%	3.5µM*
CN1CCCC2(CCN(C(=O)c3cnccn3)CC2)C1	·	-10%	4%
O=C(Cn1cc2c(n1)CCCCC2)N1CCCCC1	-119*	-10%	-7%
CCOC(=O)c1c(NC(=O)Cc2cccs2)sc2c1CCCC2	9	·	-6%
Brc1ccc(C2Nc3cccc4cccc(c34)N2)o1	8	?	4.5µM*
O=C(CN1CCOCC1)Nc1ncc(Cc2cccc(Cl)c2Cl)s1	14	-17%	7%
CC1CCCN(C(=O)CCCn2c(=S)[nH]c3ccccc3c2=O)C1 (stereo unspecified)	?	7.9µM*	18µM*
CC(C)(C)C(=O)Nc1ccccc1C(=O)NCc1ccco1	-138*	-29%	?
O=[N+]([O-])c1cccc(/C=N\Nc2ccc3ccccc3n2)c1O	·	-11%	1.6µM*
COc1ccc(-c2nc(-c3ccccc3)oc2Nc2ccccc2C)cc1	·	-8%	-1%
COc1ccc(-c2c(C#N)c(SCC(N)=O)nc3c2CCCC3)cc1	86	0%	?
COc1ccccc1-c1nc(NCCN2CCOCC2)c2ccccc2n1	·	·	-16%
CC1(C)CC(=O)C/C(=N\NC(=O)C2CC2c2ccccc2)C1 (stereo unspecified)	·	·	32µM*
COCCNC(=O)CN(Cc1cccs1)C(=O)CCC(=O)Nc1nccs1	·	·	-4%
SMILES	PNC inhibitor	HPGD block	ALDH1A1 inh
CCOC(=O)c1nnn(-c2nonc2NC(C)=O)c1C	?	-5%	15%
O=C(c1cc(Br)ccc1Cl)N1CCCC1	·	·	-2%
O=C(CCc1nnc(CCCc2ccccc2)o1)NC(C1CC1)C1CC1	·	·	1%
CCOC(=O)C1=C(C)N(c2ccccc2)C(=O)/C1=C\c1ccco1	?	-18%	11µM*
Cc1csc(SC(C)C(=O)NCC2CCCCC2)n1 (stereo unspecified)	·	·	6%
c1ccc(Cn2ncc3c(NCc4ccco4)ncnc32)cc1	-105*	·	?
On1nnc2ccc3ccccc3c21	40	-8%	-2%
CC1=C(C#N)C(=O)NC(=O)/C1=C\c1ccc(-c2ccc(C)cc2[N+](=O)[O-])o1	·	·	13µM*
CCNc1ccc(Br)cc(C(=O)/C=C/c2ccc3c(c2)OCO3)c1=O	-21	?	18µM*
Cc1cc(Cl)cc(Cl)c1CNc1c([N+](=O)[O-])c(=O)oc2ccccc12	-21	?	10µM*
O=C(CC(c1cccs1)S(=O)(=O)c1ccccc1)c1ccc(F)cc1 (stereo unspecified)	-11	-1%	25µM*
COC(=O)[C@@]1(Cc2ccc(F)cc2)[C@H]2c3cc(C(=O)N(C)C)n(CCCNc4ccc(C(F)(F)F)cc4Cl)c3C[C@H]2CN1C(=O)c1ccccc1	·	-8%	-8%
COC(=O)NC(c1ccccc1)C1(C(=O)OC)C(=O)Cc2ccccc21 (stereo unspecified)	·	-7%	?
Cn1cnc([N+](=O)[O-])c1SCC(=O)O	·	-5%	-7%[13.5 µM]
C=C(C)Cn1cnc2cc(C)c(C)cc21	·	·	-3%
CC(=O)c1c(N2CCN(C)CC2)nc(=S)n(-c2cc(C)ccc2C)c1C	·	·	1%
Cc1nc(SCC(=O)c2ccccc2)c(C#N)c(-c2ccco2)c1C(=O)NCc1ccco1	31	-21%	10µM*
O=C(COC(=O)c1ccc(Br)o1)Nc1nc2c(F)c(F)c(F)cc2s1	·	·	22µM*
C[N+](C)(C)c1ncnc2c1ncn2[C@@H]1C[C@H](O)[C@@H](CO)O1	·	-8%	-2%[13.5 µM]
Fc1ccc(-n2nnc(-c3nccs3)n2)cc1	·	·	-7%
O=C1C2CCCN2C(c2ccc(F)cc2)N1c1ccc(Cl)cc1 (stereo unspecified)	-98*	-3%	-14%
O=C(COc1ccccc1C(=O)NCc1ccncc1)Nc1ccc(Br)cc1	·	·	1%
COc1ccc(-c2cc(C(=O)c3c(N)n(C)c(=O)n(C)c3=O)c3ccccc3n2)cc1OC	·	·	-4%
O=C(NCCc1c[nH]c2ccccc12)C(=O)NCC1OCCCN1S(=O)(=O)c1ccc(F)cc1 (stereo unspecified)	-12	-15%	?
CCN1C(=O)c2cccc3c(S(=O)(=O)Nc4ccccc4)ccc1c23	-27	-15%	1µM*
SMILES	PNC inhibitor	HPGD block	ALDH1A1 inh
CCNS(=O)(=O)c1ccc(NC(=O)CC(C)c2ccccc2)cc1 (stereo unspecified)	·	·	28%
O=C(/C=C/c1ccc(O)cc1)c1ccccc1O	·	?	20µM*
N#Cc1cccc(-c2cncnc2NCc2ccccc2)c1	·	·	9%
COc1cc(C(=S)N2CCN(c3cccc(Cl)c3)CC2)ccc1O	·	·	3.5µM*
CCOC(=O)CN1C(=O)N[C@@H](c2ccc(Br)cc2)C(C(=O)OC)=C1C	·	1%	-3%[13.5 µM]
O=c1[nH]c2cc(NCCO)c([N+](=O)[O-])cc2[nH]1	·	·	-2%
COC(=O)c1sc(NC(=O)/C=C/c2ccccc2Cl)nc1C	·	·	-15%
Cc1ccc(-n2c(SCC3CCCCO3)nnc2-c2ccco2)cc1 (stereo unspecified)	33	16µM*	?
CN(C)c1cccc2c(S(=O)(=O)Nc3ccccn3)cccc12	?	-15%	-16%
CCc1ccccc1NC(=S)N(CCN(C)C)Cc1cccs1	·	·	-3%
Cc1cc(C(=O)CSC(=S)SC(C)(C)C)ccc1Cl	·	-11%	3%[13.5 µM]
Cc1ccc(N(CN2C(=O)c3ccccc3C2=O)C(=O)c2ccc([N+](=O)[O-])cc2[N+](=O)[O-])cc1	-30	-6%	-9%
O=C(Nc1ccccc1)OC[C@H](CN1CCCCC1)OC(=O)Nc1ccccc1	·	-5%	-12%[20.9 µM]
CCOC(=O)CCN1C(=O)[C@H]2[C@H]3[C@H](O)[C@H](O)C/C(=N/O[C@@H]4O[C@@H](COC(C)=O)[C@@H](OC(C)=O)[C@@H](OC(C)=O)[C@H]4OC(C)=O)[C@@H]3CC[C@@H]2C1=O	·	·	-1%[13.5 µM]
